Data: PubChem BioAssay (NCATS)
Records with an inconclusive call do not appear. Active and inactive are the calls of the source. Calls come from the whole dose curve; as a rule, active = well fitted curve in the direction sought with a large enough effect; inconclusive = small, poorly fitted or top-dose-only effect, or another doubt; inactive = no such curve, though single readings can be large; an effect the other way counts as inactive or inconclusive.

Legend:
[1] = qHTS of pediatric cancer cell lines to identify multiple opportunities for drug repurposing: Primary screen for Saos-2 cells (AID 1347097); note: % is set by controls: 0 for no effect and ±100 for the full control effect; nearly all actives have a fitted effect of over 40% in size
Procedure, shortened: (§1)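 500-1,000 cells/well; 5 h pre-incubation 37 °C/5% CO2; compound pinned; 48 h; CellTiter-Glo, 15 min RT; luminescence. MIPE 11-pt from 0.78 nM, NPC 8-pt from 0.59 nM final. Bortezomib 2.3 µM final as positive control.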

[2] = qHTS of pediatric cancer cell lines to identify multiple opportunities for drug repurposing: Primary screen for SK-N-SH cells (AID 1347098);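 note: DMSO served as neutral control and bortezomib at 2.3 µM as positive control; % is set by controls: 0 for no effect and ±100 for the full control effect; nearly all actives have a fitted effect of over 65% in size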
Procedure, shortened: (§2)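 Cells (500-1,000/well) rested 5 h, then received compounds for 48 h; metabolically active cells were measured by CellTiter-Glo luminescence. Final concentrations spanned up to 46 µM (MIPE, 11-point) or 0.59 nM-46 µM (NPC, 8-point) in primary screens, 11-point in follow-ups.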

[3] = qHTS of pediatric cancer cell lines to identify multiple opportunities for drug repurposing: Primary screen for NB1643 cells (AID 1347099);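 note: plate controls were DMSO neutral control for no effect and bortezomib positive control for full effect; nearly all actives have a fitted effect of over 50% in size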
Procedure, shortened: as §1

[4] = qHTS of pediatric cancer cell lines to identify multiple opportunities for drug repurposing: Primary screen for LAN-5 cells (AID 1347100);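 note: plate controls were DMSO neutral control for no effect and bortezomib positive control for full effect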
Procedure, shortened: (§3)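 Viability after 48 h compound treatment at 37C, 500-1,000 cells/well, read as ATP luminescence with CellTiter-Glo. Primary screens used 11-point (MIPE, 0.78 nM-46 µM) or 8-point (NPC, 0.59 nM-46 µM) final concentrations; follow-up screens used 11-point dilutions.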

[5] = qHTS of pediatric cancer cell lines to identify multiple opportunities for drug repurposing: Primary screen for BT-12 cells (AID 1347101);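 note: plate controls were DMSO for no effect and bortezomib positive control for full effect; nearly all actives have a fitted effect of over 25% in size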
Procedure, shortened: as §2

[6] = qHTS of pediatric cancer cell lines to identify multiple opportunities for drug repurposing: Primary screen for Rh18 cells (AID 1347102); note: % is set by controls: 0 for no effect and ±100 for the full control effect; nearly all actives have a fitted effect of over 65% in size
Procedure, shortened: as §3

[7] = qHTS of pediatric cancer cell lines to identify multiple opportunities for drug repurposing: Primary screen for OHS-50 cells (AID 1347103);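 note: plate controls were DMSO neutral control for no effect and bortezomib positive control for full effect; nearly all actives have a fitted effect of over 40% in size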
Procedure, shortened: as §2

[8] = qHTS of pediatric cancer cell lines to identify multiple opportunities for drug repurposing: Primary screen for RD cells (AID 1347104);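 note: plate controls were DMSO for no effect and bortezomib for full effect; nearly all actives have a fitted effect of over 55% in size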
Procedure, shortened: as §1

[9] = qHTS of pediatric cancer cell lines to identify multiple opportunities for drug repurposing: Primary screen for MG 63 (6-TG R) cells (AID 1347105); note: % is set by controls: 0 for no effect and ±100 for the full control effect; nearly all actives have a fitted effect of over 50% in size
Procedure, shortened: as §1

[10] = qHTS of pediatric cancer cell lines to identify multiple opportunities for drug repurposing: Primary screen for control Hh wild type fibroblast cells (AID 1347106);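 note: series mostly up to about 46 µM; % is set by controls: 0 for no effect and ±100 for the full control effect; a drop in luminescence marks cytotoxicity and a rise apparent proliferation; nearly all actives have a fitted effect of over 55% in size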
Procedure, shortened: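 Cells (500-1,000/well) in growth media were settled 5 h at 37 degrees C, then given compounds for 48 h. Viability was read as CellTiter-Glo luminescence. Primary runs used MIPE at 11 points (0.78 nM-46 µM) and NPC at 8 points (0.59 nM-46 µM); follow-ups used 11 points.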

[11] = qHTS of pediatric cancer cell lines to identify multiple opportunities for drug repurposing: Primary screen for Rh30 cells (AID 1347107); note: series mostly up to about 46 µM; % is set by controls: 0 for no effect and ±100 for the full control effect; nearly all actives have a fitted effect of over 75% in size
Procedure, shortened: as §3

[12] = qHTS of pediatric cancer cell lines to identify multiple opportunities for drug repurposing: Primary screen for Rh41 cells (AID 1347108);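 note: series mostly up to about 46 µM; luminescence drop marks cytotoxic hits; nearly all actives have a fitted effect of over 70% in size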
Procedure, shortened: as §1

[13] = qHTS of pediatric cancer cell lines to identify multiple opportunities for drug repurposing: Confirmatory screen for NB1643 cells (AID 1347109);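 note: plate controls were DMSO for no effect and bortezomib for full effect; nearly all actives have a fitted effect of over 45% in size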
Procedure, shortened: as §3

[14] = qHTS of pediatric cancer cell lines to identify multiple opportunities for drug repurposing: Confirmatory screen for A673 cells (AID 1347110); note: nearly all actives have a fitted effect of over 65% in size
Procedure, shortened: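 qHTS titration format: primary MIPE 0.78 nM-46 µM (11 pts), NPC 0.59 nM-46 µM; confirmation 11 pts. 48 h, CTG luminescence.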

[15] = qHTS of pediatric cancer cell lines to identify multiple opportunities for drug repurposing: Confirmatory screen for SK-N-MC cells (AID 1347111);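 note: cells exposed to compound for 48 h before the readout; plate controls were DMSO for no effect and bortezomib for full effect; nearly all actives have a fitted effect of over 70% in size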
Procedure, shortened: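 SK-N-MC cells at 500-1,000 cells/well in growth media were pre-incubated 5 h, then exposed to compounds at 11-point dilutions for 48 h at 37 degrees C, 5% CO2. Viability was read as CellTiter-Glo luminescence.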

[16] = qHTS of pediatric cancer cell lines to identify multiple opportunities for drug repurposing: Confirmatory screen for BT-12 cells (AID 1347112); note: % is set by controls: 0 for no effect and ±100 for the full control effect; nearly all actives have a fitted effect of over 55% in size
Procedure, shortened: as §3

[17] = qHTS of pediatric cancer cell lines to identify multiple opportunities for drug repurposing: Confirmatory screen for LAN-5 cells (AID 1347113); note: % is set by controls: 0 for no effect and ±100 for the full control effect; nearly all actives have a fitted effect of over 65% in size
Procedure, shortened: as §3

[18] = qHTS of pediatric cancer cell lines to identify multiple opportunities for drug repurposing: Confirmatory screen for NB-EBc1 cells (AID 1347115); note: % is set by controls: 0 for no effect and ±100 for the full control effect; nearly all actives have a fitted effect of over 45% in size
Procedure, shortened: as §3

[19] = qHTS of pediatric cancer cell lines to identify multiple opportunities for drug repurposing: Confirmatory screen for SJ-GBM2 cells (AID 1347116); note: nearly all actives have a fitted effect of over 60% in size
Procedure, shortened: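 Viability measured as metabolically active cells via CellTiter-Glo luminescence following 48 hours of compound exposure, 11-point dilutions in confirmatory testing. 500-1,000 cells/well plated 5 hours before dosing; controls were DMSO and 2.3 µM bortezomib.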

Nc1ccc(S(=O)(=O)NC(=O)c2ccccc2)cc1
inactive: Potency [1] | Potency [2] | Potency [3] | Potency [4] | Potency [5] | Potency [6] | Potency [7] | Potency [8] | Potency [9] | outcome [10] | outcome [11] | Potency [12]

CC1(C)CO[C@@H](CC(=O)O)CN1
inactive: Potency [1] | Potency [2] | Potency [3] | Potency [4] | Potency [5] | Potency [6] | Potency [7] | Potency [8] | Potency [9] | outcome [10] | Potency [12]

COc1ccc(Cl)cc1C(=O)NCCc1ccc(S(=O)(=O)NC(=O)NC2CCCCC2)cc1
inactive: Potency [1] | Potency [2] | Potency [3] | Potency [4] | Potency [5] | Potency [6] | Potency [7] | Potency [8] | Potency [9] | outcome [10] | Potency [12]

CC(=O)Nc1ccc(/C=N/NC(N)=S)cc1
inactive: Potency [1] | Potency [2] | Potency [3] | Potency [4] | Potency [5] | Potency [6] | Potency [7] | Potency [8] | Potency [9] | outcome [10] | outcome [11] | Potency [12]

CC(C)C(=O)c1c(C(C)C)nn2ccccc12
inactive: Potency [1] | Potency [2] | Potency [3] | Potency [4] | Potency [5] | Potency [6] | Potency [7] | Potency [9] | outcome [10] | outcome [11] | Potency [12]

O=c1cc[nH]c(=O)[nH]1
inactive: Potency [1] | Potency [2] | Potency [3] | Potency [4] | Potency [5] | Potency [6] | Potency [7] | Potency [9] | outcome [10] | outcome [11] | Potency [12]

CN1CCOC(c2ccccc2)c2ccccc2C1 (stereo unspecified)
inactive: Potency [1] | Potency [2] | Potency [3] | Potency [4] | Potency [5] | Potency [6] | Potency [7] | Potency [8] | Potency [9] | outcome [10] | outcome [11] | Potency [12]

C/C(=C(\CCOP(=O)(O)O)SC(=O)c1ccccc1)N(C=O)Cc1cnc(C)nc1N
inactive: activity change, negative = cytotoxic [1] -7.29% [at 4.84 µM] | activity change, negative = cytotoxic [2] -2.92% [at 6 µM] | activity change, negative = cytotoxic [3] 16.8% [at 4.84 µM] | activity change, negative = cytotoxic [4] 5.99% [at 4.84 µM] | activity change, negative = cytotoxic [5] 9.87% [at 6.03 µM] | activity change, negative = cytotoxic [6] 28.8% [at 4.84 µM] | activity change, negative = cytotoxic [7] 12% [at 6.18 µM] | activity change, negative = cytotoxic [8] 3.8% [at 4.84 µM] | activity change, negative = cytotoxic [9] -1.82% [at 4.84 µM] | activity change, negative = cytotoxic [10] 4.64% [at 4.84 µM] | activity change, negative = cytotoxic [12] 27.9% [at 4.84 µM]

N[C@H]1C(O)O[C@H](CO)[C@@H](O)[C@@H]1O (stereo partly specified)
inactive: Potency [1] | Potency [2] | Potency [3] | Potency [4] | Potency [5] | Potency [6] | Potency [7] | Potency [9] | outcome [10] | outcome [11] | Potency [12]

C[C@@H]1CC[C@@]2(OC1)O[C@H]1C[C@H]3[C@@H]4CC[C@H]5C[C@@H](O)CC[C@]5(C)[C@H]4CC(=O)[C@]3(C)[C@H]1[C@@H]2C
inactive: activity change, negative = cytotoxic [1] -14.3% [at 4.84 µM] | activity change, negative = cytotoxic [2] -10.6% [at 6 µM] | activity change, negative = cytotoxic [3] 31.5% [at 4.84 µM] | activity change, negative = cytotoxic [4] -6.9% [at 4.84 µM] | activity change, negative = cytotoxic [5] 6.34% [at 6.03 µM] | activity change, negative = cytotoxic [6] 11.3% [at 4.84 µM] | activity change, negative = cytotoxic [7] 9.93% [at 6.18 µM] | activity change, negative = cytotoxic [8] 12.6% [at 4.84 µM] | activity change, negative = cytotoxic [9] -5.19% [at 4.84 µM] | activity change, negative = cytotoxic [10] 6.44% [at 4.84 µM] | activity change, negative = cytotoxic [11] 18.9% [at 4.84 µM] | activity change, negative = cytotoxic [12] 21.2% [at 4.84 µM]

Cn1cc[nH]c1=S
inactive: Potency [1] | Potency [2] | Potency [3] | Potency [4] | Potency [5] | Potency [6] | Potency [7] | Potency [8] | Potency [9] | outcome [10] | outcome [11] | Potency [12]

O=C1N=C(O)CN1/N=C/c1ccc(-c2ccc([N+](=O)[O-])cc2)o1
inactive: Potency [1] | Potency [2] | Potency [3] | Potency [4] | Potency [5] | Potency [6] | Potency [7] | Potency [8] | Potency [9] | outcome [10] | outcome [11] | Potency [12] | Potency [13] | Potency [14] | Potency [15] | Potency [16] | Potency [17] | Potency [18] | Potency [19]

C[C@@H](O)[C@H](N)C(=O)O
inactive: Potency [1] | Potency [2] | Potency [3] | Potency [4] | Potency [5] | Potency [6] | Potency [7] | Potency [8] | Potency [9] | outcome [10] | outcome [11] | Potency [12]

O=S(=O)(O)NC1CCCCC1
inactive: Potency [1] | Potency [2] | Potency [3] | Potency [4] | Potency [5] | Potency [6] | Potency [7] | Potency [8] | Potency [9] | outcome [10] | outcome [11] | Potency [12]

CC[C@@]1(c2ccccc2)NC(=O)N(C)C1=O
inactive: Potency [1] | Potency [2] | Potency [3] | Potency [4] | Potency [5] | Potency [6] | Potency [7] | Potency [8] | Potency [9] | outcome [10] | outcome [11] | Potency [12]

O=Cc1ccccc1C=O
inactive: Potency [1] | Potency [2] | Potency [3] | Potency [4] | Potency [5] | Potency [6] | Potency [7] | Potency [8] | Potency [9] | outcome [10] | Potency [12]

Cc1cc(O)cc2c1O[C@](C)(CCC[C@H](C)CCC[C@H](C)CCCC(C)C)CC2
inactive: Potency [1] | Potency [2] | Potency [3] | Potency [4] | Potency [5] | Potency [6] | Potency [7] | Potency [9] | outcome [10] | outcome [11] | Potency [12]

Oc1cccc(O)c1
inactive: Potency [1] | Potency [2] | Potency [3] | Potency [4] | Potency [5] | Potency [6] | Potency [7] | Potency [8] | Potency [9] | outcome [10] | outcome [11] | Potency [12]

O=C(O)c1ccccc1O
inactive: Potency [1] | Potency [2] | Potency [3] | Potency [4] | Potency [5] | Potency [6] | Potency [7] | Potency [9] | outcome [10] | outcome [11] | Potency [12]
